Here are results for 55 molecules from ChEMBL document CHEMBL4513216, “Probing the Open Global Health Chemical Diversity Library for Multistage-Active Starting Points for Next-Generation Antimalarials” (ACS Infect Dis, 2020).

The whole screen tested about 69,000 compounds, of which about 8,600 (12%) showed an effect of 50% or more. For the sample, strong results were picked, then their nearest neighbours and some compounds at random.

This experiment has as its system Plasmodium berghei. The experiment in a line: Screen against P. berghei liver stage (PbLuc), transformed with Luciferase, at 10uM. As to conditions: tested at 10 uM. Format: functional, HepG2.
Regarding `O=C(NCC1CC1)c1c2c(N3CCCC3)ncnc2n2ccccc12`, the INHIBITION is 33.4%.
With `CCn1cc(-n2cc3nc(N4CCCC4)[nH]cc-3c2=O)cn1`, the INHIBITION is -29.6%.
In the case of `COc1ccc(-n2ccc(C(=O)N3CCN(C)CC3C)n2)cc1` (stereo not given) it was 20.9%; in that of `CC(C)[C@]1(O)CN(C(=O)CNC(N)=O)C[C@H]1C`, 39.9%.
In the case of `O=C(C1CCOCC1)N1CCC(OCc2cccnc2)CC1` it was 85.2%.
For the molecule `CN(C)CCN1CCC2(CCN(C(=O)c3ccncc3)CC2)C1=O`, the INHIBITION came to 13.7%.
For `Cc1cc(C(=O)NCc2c(C)nn(C)c2C)nc(N2CCOCC2)n1`, the INHIBITION is given as 12.9%.
In the case of `O=C(O)c1ccnc(SCC(F)(F)F)c1`, the INHIBITION came to 57%.
`N#Cc1ccc(C(=O)N2CCc3c(COCC4CC4)cncc3C2)cc1`: the INHIBITION is on record as 43%.
As to `CC(c1cccc(S(N)(=O)=O)c1)N(C)CCOC(C)(C)C` (stereo not given), the INHIBITION came out at -27.8%.
As for `CS(=O)(=O)N1C[C@H]2CC[C@@H](C1)N(C/C=C/c1ccc(F)cc1)C2`, the INHIBITION amounted to 31.7%.
The figure for `O=c1[nH]c(N2CCCCC2)nc2nccc(-c3ccc4c(c3)OCO4)c12` is -5.59%; for `COC[C@@H]1CN(C)C(=O)[C@@H]2CCN(Cc3ccco3)CC[C@H]12` it is 54.1%.
In the case of `Cc1nc(C2NC3(CCCC3)C(=O)N2CC2CC2)cs1` (stereo not given) it was 47.7%; in that of `COc1cc(C)nc(N2CCN(C(=O)COC3CCCC3)CC2)n1`, 26.36%; in that of `Cc1ccc2cccc(C(=O)NCCOCC3CC3)c2n1`, -58.5%.
As for `Cc1ccc(C(=O)NCCCNS(C)(=O)=O)cc1-n1cccc1`, the INHIBITION came to 51.3%.
Consider `CC(C)(C)NC(=O)c1ccc(COCC(F)(F)F)o1`, for which the INHIBITION was 14.2%.
The figure for `COCCN1CC(C(=O)NCc2cccnc2-n2cccn2)CC1=O` (stereo not given) is -29.8%; for `Cc1noc(NS(=O)(=O)c2ccc(Cl)s2)c1C` it is 44.7%; for `O=C(c1ccc(S(=O)(=O)NCc2ccon2)cc1)N1CCCCCC1` it is -6.21%.
On to `Cc1cc2nc(C(C)C)cc(N3CCC(O)CC3)n2n1`, for which the INHIBITION is reported as 11.3%.
In the case of `COCCC1(C(=O)O)CCCN(Cc2ccccc2OCCO)C1` (stereo not given) it was 3.48%; in that of `O=C(Nc1ccccc1-c1ccccc1)N1C[C@@H]2CNC[C@]2(C(=O)O)C1`, 55.4%; in that of `Cc1nc(Nc2nccs2)cc(C2CCCN2C2CCOCC2)n1` (stereo not given), 52.3%.
Take `Cc1nc2c(c(NC3CC3)n1)CCN(C(=O)C1(C#N)CC1)CC2`: the INHIBITION is recorded as 68.4%.
In the case of `COc1ccc(-c2nc(C#N)c(N(C)C)o2)cc1S(=O)(=O)N(C)C` it was 12.8%; in that of `Cc1cnc(NCCCN2CCc3ccccc32)nc1`, -15.4%; in that of `CCn1c(NCC2CCCO2)nc2c(C)nn(C)c2c1=O` (stereo not given), 25.8%.
In the case of `Cc1cnc(N2CCC(c3ccncc3)CC2)nc1-c1ccnn1C` it was 68%; in that of `CCN(CC)Cc1cn2c(n1)CN(Cc1c(C)noc1C)CC2`, 16.6%.
In the case of `CCN(CCOC)C(=O)c1cc(COc2ccc3c(c2)CCCC3)on1` it was 25.1%.
`Cn1nnc2c1CCN(Cc1ccccc1)C2COCC1CC1` (stereo not given): the INHIBITION was 33.5%.
In the case of `CCOCCCC(=O)N(C)C(c1cccc(F)c1)c1ccccn1` (stereo not given) it was -18%.
As to `O=C(Cc1ccccc1)N1CCCC2(COCCN(CC3CC3)C2)C1` (stereo not given), the INHIBITION is recorded as 19.5%.
Take `COc1ccc(NC(C)=O)c(N2CCN(C(C)=O)CC2)n1`: the INHIBITION is listed as 80.1%.
`CCOCc1cnc2n1CCN(C(=O)c1cn(C)c3ccccc13)C2C` (stereo not given): the INHIBITION was 57.5%.
The figure for `Cc1noc(C)c1-c1cc(CCC2CN(CCC(N)=O)CCO2)ncn1` (stereo not given) is -2.2555%.
As for `O=C(O)c1ccc(F)c(S(=O)(=O)N2CCOc3ccccc32)c1`, the INHIBITION came to 32.44%.
In the case of `CSCCC(NC(=O)c1ccc2ccccc2n1)C(=O)N(C)C` (stereo not given) it was 60.8%; in that of `CC(C)n1ncc2cc(NC(=O)N3CCSCC3)cnc21`, 11.2%; in that of `CN(C)c1ncnc2c1CCN(Cc1nccs1)CC2`, -12.1%.
For the molecule `Cc1noc2ncc(C(=O)NCC3CCS(=O)(=O)C3)cc12` (stereo not given), the INHIBITION is -49.1%.
The figure for `Cc1n[nH]c2nc(-c3cc(Br)ccc3O)cc(C(=O)O)c12` is 4.82%; for `O=C(NCCc1c[nH]cn1)c1ccc(S(=O)(=O)NC2CCOC2)cc1` (stereo not given) it is 4.68%.
Regarding `CC(C)n1nccc1CN1Cc2nccn2CC1c1ccccc1` (stereo not given), the INHIBITION was found to be 7.39%.
For the molecule `c1cc(CNCC2Cn3nncc3CO2)co1` (stereo not given), the INHIBITION worked out at -21.7%.
With `CCc1nnc2n1CCN(C(=O)C(C)Oc1ccc(C#N)cc1)C2` (stereo not given), the INHIBITION is recorded as -48.3%.
The figure for `CS(=O)(=O)CCC(=O)Nc1cc(F)ccc1OCC1CCCO1` (stereo not given) is -14%; for `CCC(CC)C(=O)N1CCC2(C1)CN(c1ccccc1)C(=O)CN2C` (stereo not given) it is 28.4%; for `COc1ncccc1CN1CCc2[nH]nc(C(=O)N3CCCC3C)c2C1` (stereo not given) it is -12.2%.
Regarding `Cc1nc(C2CCCN2C(=O)c2ccc(F)cc2)ncc1C(N)=O` (stereo not given), the INHIBITION is 55.6%.
The figure for `Cc1cnn(CC2CCCN2Cc2noc(C3CC3)n2)c1` (stereo not given) is 37.9%.
The figure for `Cc1cc(S(=O)(=O)N2CCC(S(C)(=O)=O)CC2)ccc1F` is 16.6%.
On to `O=C1NCc2ccccc2CC12CCCN(Cc1ccsc1)C2` (stereo not given), for which the INHIBITION worked out at 14.3%.
